Measured values from PubChem BioAssay (NCATS).
Results filed as inconclusive are left out. Entries that show only a call come without a potency. Values without a mark were called inactive. Active and inactive are the calls of the source. Calls come from the whole dose curve; as a rule, active = well fitted curve in the direction sought with a large enough effect; inconclusive = small, poorly fitted or top-dose-only effect, or another doubt; inactive = no such curve, though single readings can be large; an effect the other way counts as inactive or inconclusive.

Columns and labels:
[1] = system: JEG-3; test: Primary qHTS to identify gynecologic anti-cancer compounds using libraries of approved drugs and bioactive compounds (AID 1345084); conditions: Gynecologic cancer cell panel viability, ATPlite luminescence, 48 h; series mostly up to 57.5 µM; note: nearly all actives have a fitted effect of over 55% in size
In short: (§1)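 Cytotoxicity screen measuring ATP content by luciferase luminescence. Each compound is applied at five concentrations for 48 h at 37 C with 5% CO2.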

[2] = system: OV90; test: as above; conditions: Gynecologic cancer cell panel viability, ATPlite luminescence, 48 h; series mostly up to 57.5 µM
In short: as §1

[3] = system: PA-1; test: as above; conditions: Gynecologic cancer cell panel viability, ATPlite luminescence, 48 h; series mostly up to 57.5 µM
In short: as §1

[4] = system: SKOV3; test: as above; conditions: Gynecologic cancer cell panel viability, ATPlite luminescence, 48 h; series mostly up to 57.5 µM
In short: as §1

[5] = system: Tov-21-G; test: as above; conditions: Gynecologic cancer cell panel viability, ATPlite luminescence, 48 h; series mostly up to 57.5 µM
In short: as §1

[6] = system: Tov112D; test: as above; conditions: Gynecologic cancer cell panel viability, ATPlite luminescence, 48 h; series mostly up to 57.5 µM
In short: as §1

[7] = Drug repurposing screens with cells derived from glioblastoma tumor samples (AID 1345199); conditions: GBM patient neurospheres viability, ATP luminescence, 48 h; note: nearly all actives have a fitted effect of over 40% in size; note: potency is the fitted concentration of half-maximal effect
In short: (§2)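 Primary testing used CD133+ neurospheres from four GBM patients, seven concentrations, 48 h exposure and ATP-based viability; confirmation added three slower-growing patient lines.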

[8] = system: astro; test: as above; conditions: viability, ATP luminescence, 48 h; series mostly up to 45.9 µM
In short: as §2

[9] = at 45.9 µM (top of the series), tumour line B
[10] = at 45.9 µM (top of the series), tumour line D
[11] = at 46.1 µM (top of the series), tumour line C
[12] = at 46 µM (top of the series), tumour line A
[13] = at 20 µM (top of the series), tumour line C
[14] = at 21.2 µM (top of the series), tumour line B
[15] = at 21.2 µM (top of the series), tumour line D
[16] = at 21.3 µM (top of the series), tumour line A

SMILES | Potency [1] | Potency [2] | Potency [3] | Potency [4] | Potency [5] | Potency [6] | activity, negative = cell killing [7, 9] [%] | activity, negative = cell killing [7, 10] [%] | activity, negative = cell killing [7, 11] [%] | Potency ([7]; tumour line A) | Potency ([7]; tumour line D) | activity, negative = cell killing [7, 12] [%] | activity, negative = cell killing [7, 13] [%] | activity, negative = cell killing [7, 14] [%] | activity, negative = cell killing [7, 15] [%] | activity, negative = cell killing [7, 16] [%] | Potency [8]
O=C(O)c1cccnc1 | inactive | inactive | inactive | inactive | inactive | inactive | -10 | -8.9 | -28.3 |  |  |  |  |  |  |  | 
COc1cccc(N(C)C(=S)Oc2ccc3c(c2)CCCC3)n1 | inactive | inactive | inactive | inactive | inactive | inactive |  |  | -18.5 | 12.6 µM (active) | 17.8 µM (active) |  |  |  |  |  | 
CCCN[C@H]1CCc2nc(N)sc2C1 | inactive | inactive | inactive | inactive | inactive | inactive | 3.81 | 9.12 | -13 |  |  | -26.8 |  |  |  |  | 
CNC1CCCN(c2c(F)cc3c(=O)c(C(=O)O)cn(C4CC4)c3c2OC)C1 (centres undefined) | inactive | inactive | inactive | inactive | inactive | inactive | 0.798 | -8.95 | -5.21 |  |  | -37.3 |  |  |  |  | 
COc1ccccc1OCC(O)COC(N)=O (centres undefined) | inactive | inactive | inactive | inactive | inactive | inactive |  |  |  |  |  |  | -0.35 | -3.25 | -10.3 | -18 | inactive
CC(C(=O)O)c1ccc2c(c1)CC(=O)c1ccccc1S2 (centres undefined) | inactive | inactive | inactive | inactive | inactive | inactive | -3.56 | -21.1 | 5.54 |  |  | -9.77 |  |  |  |  | 
COc1nc(N)nc2c1ncn2[C@@H]1O[C@H](CO)[C@@H](O)[C@@H]1O | inactive | inactive | inactive | inactive | inactive | inactive | -17.9 | 6.59 | -10.9 |  |  | -10 |  |  |  |  | 
Cc1nnc(C(=O)NC(C)(C)c2nc(C(=O)NCc3ccc(F)cc3)c(O)c(=O)n2C)o1 | inactive | inactive | inactive | inactive | inactive | inactive | 5.76 | -4.7 | 13.1 |  |  | -16.1 |  |  |  |  | 
CC1=CC(=O)c2ccccc2C1=O | inactive | inactive | inactive | inactive | inactive | inactive |  |  | -17.3 | 35.5 µM (active) | 22.4 µM (active) |  |  |  |  |  | 
CN(Cc1cc(Br)cc(Br)c1N)C1CCCCC1 | inactive | inactive | inactive | inactive | inactive | inactive | -30.4 |  | -4.61 | 5.62 µM (active) |  |  |  |  |  |  | 
C#CCN[C@@H]1CCc2ccccc21 | inactive | inactive | inactive | inactive | inactive | inactive | -8.4 | -8 | -23.8 |  |  | -26 |  |  |  |  | 
CNS(=O)(=O)CCc1ccc2[nH]cc(C3CCN(C)CC3)c2c1 | inactive | inactive | inactive | inactive | inactive | inactive | -8.38 | 2.37 | 9.59 |  |  |  |  |  |  |  | 
CCn1cc(C(=O)O)c(=O)c2cc(F)c(N3CCNCC3)cc21 | inactive | inactive | inactive | inactive | inactive | inactive | 1.94 | 2.4 | -8.69 |  |  |  | 2.43 | -7.83 | -12 | -21.7 | 
Cc1cccc(Nc2ccncc2S(=O)(=O)NC(=O)NC(C)C)c1 | inactive | inactive | inactive | inactive | inactive | inactive |  |  |  |  |  |  | -12.8 | -1.96 | -26 | -11 | 
COc1ccc2c(c1)c(CC(=O)OCC(=O)O)c(C)n2C(=O)c1ccc(Cl)cc1 | inactive | inactive | inactive | inactive | inactive | inactive | -1.02 | -7.57 | 8.41 |  |  |  |  |  |  |  | 
COc1ncnc(NS(=O)(=O)c2ccc(N)cc2)c1OC | inactive | inactive | inactive | inactive | inactive | inactive | -5.91 | -22.1 | -21.2 |  |  |  |  |  |  |  | inactive
CN(C)CCc1c[nH]c2ccc(CS(=O)(=O)N3CCCC3)cc12 | inactive | inactive | inactive | inactive | inactive | inactive | -15.8 | -5.89 | -0.0757 |  |  | -32.2 |  |  |  |  | inactive
